# The list shows a part of the results. The source made the active and inactive calls.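 The calls were made as follows: active = inhibition above the mean of stimulated solvent-only control wells plus 3 SD (cut at about 22% in these data); inactive = the rest.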
# Test: CNGC cAMP sensor activity inhibitors, counter-screen for NPY-Y1 potentiator/agonist project, cell-based, HEK293-CNG parental, membrane potential fluorescence, Y1 set (AID 1704);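 also: 0% = isoproterenol-stimulated DMSO wells and 100% = unstimulated DMSO wells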
# Conditions: isoproterenol cAMP, at 3.6 µM, stronger effect = higher value
row,Structure (SMILES),inhibition
1,CN1C(=O)c2ccccc2C(C(=O)NCCCN2CCCC2)C1c1c[nH]c2ccccc12 (stereo unspecified),-0.85% (inactive)
2,COCCn1nnnc1C(c1ccccc1Cl)N1CCN(c2ccccc2OC)CC1 (stereo unspecified),-5.71% (inactive)
3,N#Cc1ccc(C(=O)Nc2nc(-c3cccs3)c(C(=O)C(F)(F)F)s2)cc1,-18.5% (inactive)
4,O=[N+]([O-])c1cc(Cl)cc(/C=N/NC(=S)Nc2cc(S(=O)(=O)N3CCOCC3)ccc2Cl)c1O,66.5% (active)
5,CC1=C/C(=N\OS(=O)(=O)c2ccccc2)C=CC1=O,16.7% (inactive)
6,CCn1c2ccccc2c2cc(NC(=O)Nc3ccc([N+](=O)[O-])cc3C)ccc21,16.4% (inactive)
7,COC(=O)c1ccc(NC(=O)CN(c2ccc(C)cc2)S(=O)(=O)c2c(C)n[nH]c2C)cc1,36.6% (active)
8,Cc1cccc(OCC(O)CN2CCN(CCN3C(=O)c4cccc5cccc(c45)C3=O)CC2)c1C (stereo unspecified),51.3% (active)
9,Cc1ccccc1NCC(=O)N/N=C\c1ccc([N+](=O)[O-])s1,33.8% (active)
10,COC(=O)c1sc(-c2ccc(C(C)(C)C)cc2)cc1NC(=O)/C=C/C(=O)O,24.5% (active)
11,CC(=O)c1ccc(NC(=O)C2CC(=O)Nc3nc4ccccc4n32)cc1 (stereo unspecified),32.8% (active)
12,O=C(c1cccs1)N1CCN(C(=O)N2CCOCC2)CC1,1.33% (inactive)
13,O=C1/C(=C/c2coc3ccc(O)cc3c2=O)SC(=S)N1c1ccccc1,11.7% (inactive)
14,CSc1nc(-c2ccco2)nn1C(=O)c1ccccc1Cl,12.3% (inactive)
15,O=C(Nc1ccc2c(c1)CCC2)c1cccc(S(=O)(=O)Nc2ccccc2Cl)c1,7.5% (inactive)
16,O=C(Nc1ccccc1C(F)(F)F)c1cc(-c2ccc(O)cc2)on1,-10.9% (inactive)

# Reference: PubChem BioAssay AID1704 (The Scripps Research Institute Molecular Screening Center, 2009)
